Measurements taken from PubChem BioAssay (NCATS).
Inconclusive results are not listed. Active and inactive are the calls of the source. Calls come from the whole dose curve; as a rule, active = well fitted inhibition curve with a large enough effect; inconclusive = small, poorly fitted or top-dose-only effect; inactive = flat fitted curve, though single readings scatter. Where a SMILES comes first, the peptide text is derived from it. The star is where a group is joined. AFC = O=c1cc(C(F)(F)F)c2ccc(N*)cc2o1

System: CRL-7250
Experiment: Cytotoxic Profiling of Annotated Libraries Using Quantitative High-Throughput Screening (AID 1296008); note: nearly all actives have a fitted effect of over 60% in size
Conditions: Five cell lines viability, CellTiter-Glo ATP luminescence, 48-72 h; max response: hits give low values
Method in brief: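 Cells exposed to compounds for 48 or 72 hr at 37 degrees Celsius. Viability read as ATP-coupled luminescence with CellTiter-Glo after 10 min at room temperature.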
% is set by controls: 0 for no effect and ±100 for the full control effect; potency is the fitted concentration of half-maximal effect.

| SMILES | outcome | max response | Potency |
| --- | --- | --- | --- |
| COC(=O)c1ccccc1O[C@@H]1O[C@H](CO)[C@@H](O)[C@H](O)[C@H]1O[C@@H]1O[C@@H](C)[C@H](O)[C@@H](O)[C@H]1O | inactive | – | – |
| Cc1cc(N2CCN([C@@H]3CN[C@H](C(=O)N4CCSC4)C3)CC2)n(-c2ccccc2)n1 | – | -17.8% (inactive) | – |
| Cc1ccccc1CN1C2=NCCN2C(=O)C2=C1CCN(Cc1ccccc1)C2 | – | -16.8% (inactive) | – |
| CN[C@@H]1[C@H](O[C@H]2[C@H](O[C@@H]3[C@@H](O)[C@H](O)[C@@H](N=C(N)N)[C@H](O)[C@H]3N=C(N)N)O[C@@H](C)[C@]2(O)C=O)O[C@@H](CO)[C@H](O)[C@H]1O | – | 2.94% (inactive) | – |
| COc1c2c(c(C)c3c1C(=O)OC3)OC1(C)CC(O)C(C(C)(C)O)C(C)(CCC(=O)O)C1C2 (centres undefined) | inactive | – | – |
| COC(=O)N[C@H](C(=O)N1[C@@H]2CC[C@@H](C2)[C@H]1c1nc2ccc(-c3ccc4c(c3)C(F)(F)c3cc(-c5cnc([C@@H]6CCC7(CC7)N6C(=O)[C@@H](NC(=O)OC)C(C)C)[nH]5)ccc3-4)cc2[nH]1)C(C)C | – | -2.17% (inactive) | – |
| CCn1c(=O)c(-c2ccn[nH]2)cc2c(C)nc(N)nc21 | – | – | 2310 nM (active) |
| c1cc(Nc2cc(C3CC3)[nH]n2)nc(Nc2ccc3nc[nH]c3c2)n1 | – | – | 820 nM (active) |
| CC1CC(O)C2(OC1=O)OC1C(O)C3C4CCC5CC(OC6OC(CO)C(O)C(O)C6OC6OC(C)C(O)C(O)C6O)CCC5(C)C4CCC3(C)C1C2C (centres undefined) | – | -9.09% (inactive) | – |
| C=C[C@@](C)(O)CC/C=C(\C)C(=O)O[C@@H]1[C@@H]2O[C@]2(C)[C@H]2[C@H](O[C@@H]3O[C@H](CO)[C@@H](O)[C@H](O)[C@H]3O)OC=C[C@@]12O | – | -6.64% (inactive) | – |
| COC(=O)C1=CO[C@@H](O[C@@H]2O[C@H](CO[C@@H]3O[C@H](COC(=O)/C=C/c4cc(OC)c(O)c(OC)c4)[C@@H](O)[C@H](O)[C@H]3O)[C@@H](O)[C@H](O)[C@H]2O)[C@@H]2C(CO)=CC[C@H]12 | – | -3.63% (inactive) | – |
| C/C=C/c1ccc2c(c1)[C@@H](C)[C@H](c1ccc(O)cc1)O2 | – | -3.63% (inactive) | – |
| CC1=C2C[C@H]3O[C@@]3(C)CCC3O[C@@]3(C)C[C@@]2(O)OC1=O (some centres undefined) | inactive | – | – |
| CC(=O)N[C@@H](Cc1c[nH]c2ccccc12)C(=O)N[C@@H](CCC(=O)O)C(=O)N[C@@H](Cc1cnc[nH]1)C(=O)N[C@@H](CC(=O)O)C(=O)Nc1ccc2c(C(F)(F)F)cc(=O)oc2c1 (Ac-WEHD-{AFC}) | inactive | – | – |
| COC(=O)C1=CO[C@@H](O[C@@H]2O[C@H](CO)[C@@H](O)[C@H](O)[C@H]2O)[C@@H]2C(CO)=CC[C@]12O | – | -2.05% (inactive) | – |
| COc1cc2c(cc1OC)N1C(=O)C[C@]34C=CCN5CC[C@@H]2[C@@H](CC3)[C@]514 | inactive | – | – |
| CC(C)C[C@H](CC(=O)NO)C(=O)N[C@@H](Cc1ccc2ccccc2c1)C(=O)N[C@@H](C)C(=O)NCCN | – | -4.14% (inactive) | – |
| CC(O)CO[C@@H]1O[C@H](CO)[C@@H](O)[C@H](O)[C@H]1O (some centres undefined) | – | -3.19% (inactive) | – |
| O=C(O)c1cc2cccc([N+](=O)[O-])c2[nH]1 | – | -12.6% (inactive) | – |
| C[C@@H]1O[C@@H](O[C@@H]2[C@@H](O)[C@H](O[C@H]3[C@H](O[C@H]4CC[C@@]5(C)C(CC[C@]6(C)C5CC=C5[C@@H]7CC(C)(C)CC[C@]7(C(=O)O[C@@H]7O[C@H](CO)[C@@H](O)[C@H](O)[C@H]7O[C@@H]7O[C@@H](C)[C@H](O[C@@H]8O[C@@H](C)[C@H](O)[C@@H](O)[C@H]8O)[C@@H](O)[C@H]7O)CC[C@]56C)[C@@]4(C)CO)O[C@H](C(=O)O)[C@@H](O)[C@@H]3O)O[C@H](CO)[C@H]2O)[C@H](O)[C@H](O)[C@H]1O (some centres undefined) | inactive | – | – |
| C/C1=C\CC[C@H](C)CCO[C@@H]2O[C@H](CO[C@@H]3OC[C@](O)(COC1=O)[C@H]3O)[C@@H](O)[C@H](O)[C@H]2O | inactive | – | – |
| OC/C=C/C=C/[C@H]1Cc2cc(O)cc(O)c2O1 | inactive | – | – |
| COc1cc([C@H]2c3cc(O)c(OC)cc3C[C@@H](CO[C@@H]3O[C@H](CO)[C@@H](O)[C@H](O)[C@H]3O)[C@@H]2CO)ccc1O | – | -6.95% (inactive) | – |
| CN1CCc2nc(C(=O)N[C@@H]3C[C@@H](C(=O)N(C)C)CC[C@@H]3NC(=O)C(=O)Nc3ccc(Cl)cn3)sc2C1 | – | 3.08% (inactive) | – |
